According to PubChem BioAssay AID488969 (Vanderbilt High Throughput Screening Facility, 2010):
Over roughly 110,000 compounds, “z-score” has its median near -0.1; the highest 2% begin near 2. The full list was thinned out, with the highest values kept by preference. Active and inactive are the calls of the source.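 Rule for the calls: active = z-score in the third read window above 3 or below -3; inactive = the rest.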

target: Metabotropic glutamate receptor 8 (Rattus norvegicus) (UniProt P70579); assay: rat mGluR8 modulators via GIRK flux, primary screen, cell-based, thallium flux, HTS (AID 488969); conditions: HEK293 rat mGluR8, GIRK (G protein-gated inwardly rectifying potassium channel) thallium flux, FluoZin2; at 10 µM; stronger effect = higher value; submaximal glutamate (EC20) added with thallium
Sequence (P70579 whole entry, looked up): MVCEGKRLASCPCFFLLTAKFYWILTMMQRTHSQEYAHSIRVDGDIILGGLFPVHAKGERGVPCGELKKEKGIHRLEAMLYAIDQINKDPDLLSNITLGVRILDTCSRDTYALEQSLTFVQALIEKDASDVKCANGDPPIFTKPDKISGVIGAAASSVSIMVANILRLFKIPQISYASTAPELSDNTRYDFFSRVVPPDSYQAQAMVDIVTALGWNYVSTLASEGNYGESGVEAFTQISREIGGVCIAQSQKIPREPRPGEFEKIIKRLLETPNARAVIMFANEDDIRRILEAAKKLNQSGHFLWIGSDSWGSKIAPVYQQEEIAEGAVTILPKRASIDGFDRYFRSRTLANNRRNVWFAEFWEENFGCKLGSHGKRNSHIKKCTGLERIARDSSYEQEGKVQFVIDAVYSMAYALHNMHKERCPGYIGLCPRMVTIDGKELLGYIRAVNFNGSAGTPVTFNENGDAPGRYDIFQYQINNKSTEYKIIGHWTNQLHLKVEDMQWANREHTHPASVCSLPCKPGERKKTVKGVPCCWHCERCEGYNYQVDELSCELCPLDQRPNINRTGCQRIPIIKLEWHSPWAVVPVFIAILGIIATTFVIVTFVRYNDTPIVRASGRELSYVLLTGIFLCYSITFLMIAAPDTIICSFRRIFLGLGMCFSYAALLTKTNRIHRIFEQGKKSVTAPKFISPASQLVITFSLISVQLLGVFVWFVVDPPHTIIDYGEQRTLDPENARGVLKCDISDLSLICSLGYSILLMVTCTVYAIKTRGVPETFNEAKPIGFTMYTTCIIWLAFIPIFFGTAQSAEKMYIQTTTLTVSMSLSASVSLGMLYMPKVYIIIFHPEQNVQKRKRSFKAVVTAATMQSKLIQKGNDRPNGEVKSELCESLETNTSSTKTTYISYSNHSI

Row | Compound | z-score
1 | Cc1ccc(Nc2nc(N)nc(CC#N)n2)cc1 | 0.115
2 | O=C(Cn1c(=O)oc2ccccc21)NCc1ccco1 | 0.455
3 | CN1CCN(CCCNC(=O)c2cn(C3CCCCC3)c(=O)c3c2c2ccccc2n3C)CC1 | -0.464
4 | CCOc1ccc(C(=O)NCC(=O)OC2CCOC2=O)cc1OCC (stereo unspecified) | -0.823
5 | CCCCc1ccc(NC(=S)Nc2ccc(Nc3ccc(OC)cc3)cc2)cc1 | -0.0123
6 | COc1ccc(CC(=O)NCc2ccco2)cc1OC | -0.0499
7 | O=C(NN=C1c2ccccc2-c2ccccc21)c1cccc(Br)c1 | 4.19 (active)
8 | C/C(=N\Nc1ccc([N+](=O)[O-])cc1[N+](=O)[O-])c1ccc(-n2nncc2C(C)(C)C)cc1 | -2.37
9 | CCn1cc(C2=NC(C)(C)CO2)c2ccccc21 | -0.521
10 | O=C(c1ccco1)N1CCCN(C(=O)c2ccco2)CC1 | -0.354
11 | CSc1nc(Sc2cccc(Cl)c2)c2ccccc2n1 | 0.093
12 | O=C(NC(=S)Nc1ccc(N2CCOCC2)cc1)c1cccc([N+](=O)[O-])c1 | 0.169
13 | COc1cccc(CSc2nc3ccccc3[nH]2)c1 | 2.68
14 | COc1cc(OC)cc(C(=O)Nc2ccc(-c3nc4ccccc4o3)cc2)c1 | -0.273
15 | O=C(c1cc(-c2ccccc2)on1)N1CCN(C(=O)c2ccco2)CC1 | 2.21
16 | CCC(=O)N1N=C(c2c(-c3ccccc3)c3cc(Cl)ccc3[nH]c2=O)CC1c1ccco1 (stereo unspecified) | -0.155
17 | O=C(CCCn1c(=S)[nH]c2cc3c(cc2c1=O)OCO3)N1CCN(c2ccc(F)cc2)CC1 | -0.237
18 | COc1ccc(NC2CS(=O)(=O)CC2NCc2ccccc2)cc1 (stereo unspecified) | 0.261
19 | Cc1cc(C)c2[nH]c(=O)c(=O)[nH]c2c1 | -0.178

Row | Compound | z-score
20 | Cc1nc(C(F)(F)F)nc(Nc2ccc(Br)cc2)c1C#N | -0.188
21 | CC1CCCCC1NC(=O)Cn1nnc(-c2ccc(Cl)cc2)n1 (stereo unspecified) | 0.119
22 | CCCC1Cc2c(sc(NC(=S)NC(=O)c3ccccc3)c2C#N)CO1 (stereo unspecified) | 0.489
23 | CN(C)S(=O)(=O)c1ccc(NC(=O)c2ccc(Br)o2)cc1 | 0.638
24 | C/C(=N\NC(=O)CSc1nnc(C)s1)c1ccc(O)cc1 | 0.00192
25 | CCC(=O)Nc1nnc(-c2ccco2)o1 | 2.14
26 | O=C(NCc1ccco1)C(Cc1ccccc1)NS(=O)(=O)c1cccc2nsnc12 (stereo unspecified) | -0.0409
27 | COc1cc(C(=O)OCC(=O)Nc2ccc3c(c2)OC(F)(F)O3)ccc1OCc1c(C)noc1C | -0.513
28 | CCOc1ccc(-n2nnnc2-c2nc3ccccc3s2)cc1 | -0.319
29 | O=C(CN(Cc1cccs1)C(=O)CNS(=O)(=O)c1ccc(F)cc1)NCc1ccco1 | -0.317
30 | N#CC1(Cc2ccc(Cl)cc2)c2ccccc2C=CN1C(=O)c1ccccc1 (stereo unspecified) | -0.14
31 | Cc1nn(-c2ccc(C(=O)O)cc2)c(C)c1Oc1ccccc1O | -0.318
32 | Cc1ccc(S(=O)(=O)CC(C)N2CCN(C3CCCCC3)CC2)cc1 (stereo unspecified) | 1.44
33 | O=C(Nc1nnc(-c2cccs2)o1)c1cccc(Oc2ccccc2)c1 | 14 (active)
34 | Cc1ccc(NC(=O)c2ccc(C(C)(C)C)cc2)cc1[N+](=O)[O-] | 2.5
35 | Cc1ccc2cccc(NC(=S)NC(=O)c3c(Br)cnn3C)c2n1 | 0.727
36 | O=C(CSc1nc(O)cc(=O)[nH]1)N1CCCc2ccccc21 | -0.65
37 | O=C(CC(=O)c1ccccc1O)c1ccc(F)cc1 | 7.61 (active)
38 | CC(=O)Nc1ccccc1C(=O)N1CCc2ccccc21 | 1.03

Row | Compound | z-score
39 | Cc1cccc(N2CCN(C(=O)Cn3sc4nc(C)cc(C)c4c3=O)CC2C)c1 (stereo unspecified) | 0.149
40 | CCCc1ncc(C(O)c2cccc3ccccc23)n1C (stereo unspecified) | 0.327
41 | O=C1CC(C(F)(F)C(F)(F)C(F)(F)F)=Nc2ccccc2N1 | 3.4 (active)
42 | O=C(NC(=S)N1CCN(Cc2ccccc2)CC1)c1ccccc1 | 6.31 (active)
43 | COc1cccc(CNC(=O)Cn2cc3c(n2)CCCCC3)c1 | -0.00462
44 | Cc1ccsc1C(=O)Nc1nnc(-c2ccco2)o1 | 0.832
45 | O=C(c1scc2c1CCCC2)N1CCCCC1 | -0.475
46 | CCOC(=O)C1C(=O)CC(C)(O)C(C(=O)OCC)C1c1ccc(OC)cc1 (stereo unspecified) | -0.0838
47 | CC(=O)Nc1ccc(C(=O)OC2CCCCC2=O)cc1 (stereo unspecified) | 0.0145
48 | CC(C)(C)OC(=O)COc1cc(O)c2c(=O)cc(-c3ccccc3)oc2c1 | 4.76 (active)
49 | CC/C(=N\NC(=O)c1ccccc1Cl)c1ccc(Br)s1 | 0.216
50 | Cc1csc(NC(=O)CSc2nnc(CCNC(=O)c3cccs3)n2C)n1 | -0.0983
51 | O=C(Nc1cccc(S(=O)(=O)N2CCCC2)c1)c1ccc2c(=O)n3c(nc2c1)CCCCC3 | -1.24
52 | O=C(NNC(=O)c1cnccn1)c1cccc([N+](=O)[O-])c1 | -0.417
53 | COC(=O)c1c(NC(=S)Nc2ccccc2Cl)sc(C)c1C | 0.827
54 | COc1ccc(NC(=O)c2ccco2)cc1NC(=O)c1ccc(C)cc1 | -0.304
55 | CCOC(=O)c1c(C)[nH]c(C)c1C(=O)COC(=O)/C=C/c1ccc(OC(F)F)cc1 | -0.244
56 | CCn1nc([N+](=O)[O-])c(C(C#N)c2nc3cc(C(F)(F)F)ccc3s2)c(Cl)c1=O (stereo unspecified) | 2.97
